This is a sample that favours compounds with a hit; in the whole collection about 4.7% have one here.
SKKanGAS inh = SKKanGAS growth inhibition; S. pyogenes SKKanGAS, kanamycin growth, BacTiter-Glo, 6 h; inhibition, % at 7.5 µM; actives 1.3% (n = 300,000);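 active = mean replicate score, as percent of positive control median, at least 50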;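 also: strain carries kanamycin resistance gene driven by streptokinase promoter and grows in 40 µg/ml kanamycin; loss of luminescence reflects streptokinase promoter inhibition or plain growth inhibition; 0% = median of DMSO wells and 100% = positive control at its reference dose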
tim23-1 inh = tim23-1 yeast growth inhibition. S. cerevisiae tim23-1 growth, BacTiter-Glo luminescence, 24 h. inhibition, % at 20 µM. actives 1.3% (n = 330,000). AID 463212;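 active = growth inhibition of the mutant yeast at or above 50%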;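 also: temperature-sensitive mutant grown at 25 °C; plate controls were DMSO-treated mutant yeast for no effect and medium wells lacking yeast for full effect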
tim10-1 inh = growth inhibitors of tim10-1 mutant yeast. actives 2.2% (n = 330,000). S. cerevisiae tim10-1 ts strain growth, BacTiter-Glo, 24 h. inhibition, % at 20 µM;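 active = inhibition of at least 40%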;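 also: mutant grown at 25 °C; 0% = DMSO wells with yeast and 100% = wells holding no yeast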
PfHsp90 set2 = growth inhibition of yeast expressing Plasmodium Hsp90; AID 504621; actives 0.32% (n = 310,000); S. cerevisiae expressing PfHsp90, BacTiter-Glo ATP, 48 h; yeast lacking PDR1 and PDR3 efflux regulators; inhibition, % at 9.4 µM;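 active = every replicate shows inhibition above about 80%, whatever the replicate mean, limit read from the data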;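 also: 0% = DMSO neutral controls and 100% = 20 µM radicicol positive controls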
TIM10 inh = TIM10 yeast growth inhibition; inhibition, % at 10 µM; AID 463195; actives 1.4% (n = 330,000); S. cerevisiae TIM10 strain growth, BacTiter-Glo luminescence, 24 h;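 active = inhibition of 40% or more at the single tested concentration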;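 also: wild-type TIM10 isogenic control strain grown at permissive 25 °C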
EBI2 block = EBI2 (human) antagonism. P32249. EBI2 beta-arrestin recruitment, luminescence, 7a,25-OHC stimulated. inhibition, % at 5 µM. actives 0.81% (n = 360,000). AID 651636; in the data active = inhibition above about 38%;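 also: enzyme fragment complementation signal reports receptor beta-arrestin coupling in cells; 0% = agonist plus DMSO wells and 100% = wells without agonist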
Target sequence (P32249 whole entry, looked up, the tested form may be a part): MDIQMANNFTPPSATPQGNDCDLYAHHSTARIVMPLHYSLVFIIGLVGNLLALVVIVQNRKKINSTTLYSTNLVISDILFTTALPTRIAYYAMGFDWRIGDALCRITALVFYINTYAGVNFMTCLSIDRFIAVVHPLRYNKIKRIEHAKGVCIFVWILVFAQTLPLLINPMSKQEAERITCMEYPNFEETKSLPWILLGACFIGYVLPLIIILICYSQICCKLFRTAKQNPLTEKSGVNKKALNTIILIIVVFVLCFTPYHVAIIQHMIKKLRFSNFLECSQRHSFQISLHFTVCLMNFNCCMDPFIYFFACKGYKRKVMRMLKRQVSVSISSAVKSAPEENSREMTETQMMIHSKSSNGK
* marks the source's active call; other numbers are inactive results; x = no result shown.

SMILES | SKKanGAS inh | tim23-1 inh | tim10-1 inh | PfHsp90 set2 | TIM10 inh | EBI2 block
Cc1ccc(-n2nc(C(=O)NCc3ccc(C)o3)c3c4ccccc4n(C)c3c2=O)cc1 | -6 | 26 | 25 | 4 | 35 | 22
CCCCn1c(O)c(N=NC(=O)c2ccncc2)c2cc(Br)ccc21 | 83* | 1 | -3 | 6 | 8 | 5
C#CCOCCOCCOCCNc1nc(N2CCN(C(=O)[C@H](CC(N)=O)n3cc(C(N)[C@H](C)CC)nn3)CC2)nc(N2CCN(C(=O)[C@H](CC(N)=O)n3cc(C(N)[C@@H](C)CC)nn3)CC2)n1 (stereo partly drawn) | x | 5 | 11 | 2 | 5 | -4
CCOC(=O)C1CCN(C(=O)CSc2ccccc2Cl)CC1 | -4 | 19 | 22 | -21 | 21 | 15
CN(C)CC1CC/C(=C\c2ccc(O)cc2)C1=O (stereo not drawn) | x | x | x | 145* | x | 31
O=[N+]([O-])c1ccc2c(c1)-c1ccccc1C2=NO | x | x | x | 105* | x | -51
COc1cccc(-c2nc(NC3CCCC3)c3ccccc3n2)c1O | 55* | 49 | 36 | 117* | -13 | -20
Cc1ccnc(NC(=S)NC(=O)/C=C/c2ccc(Cl)cc2)c1 | 1 | -28 | 0 | 10 | -1 | -2
COc1ccc(S(=O)(=O)NCCSc2ccc(Cl)cc2)cc1OC | -4 | 34 | 30 | 18 | 22 | 15
CN(c1ccccc1)c1ccc(/C=C/[N+](=O)[O-])cc1 | 12 | x | x | 106* | x | 7
COc1ccc(NC(=O)Cc2ccc(C)c(C)c2)cc1S(=O)(=O)N1CCCCC1 | x | -28 | -37 | 17 | -14 | 7
N#C/C(=N\Nc1ccc(Cl)cc1)C(N)=S | 97* | 40 | 19 | -24 | 13 | 3
C=CCn1c(=O)c(C(=O)NCCNCC)c(O)c2ccccc21 | -8 | 1 | -9 | 14 | 11 | -3
CCC(CC(C)(C)O)C(=O)NNC(=S)Nc1ccccc1 (stereo not drawn) | -2 | 6 | 8 | -1 | 9 | -2
Cc1cc(C(=O)N/N=C/c2cc([N+](=O)[O-])ccc2O)c2ccccc2n1 | 92* | 39 | 9 | -8 | 20 | 49*
COc1ccc2c(c1)[nH]c1c(=O)n(CCc3cnc[nH]3)cnc12 | 100* | -10 | 11 | x | -5 | 8
Cc1cccc(N2C(=O)C=CC2=O)c1 | x | x | x | 117* | x | 3
O=C(O)c1cc2cc(Cl)ccc2[nH]1 | x | x | x | -33 | x | 1
Cn1c(/C=C/c2ccccc2)nc2ccccc2c1=O | 2 | 24 | 31 | -1 | -16 | -9
CC(=O)N1c2ccc(S(=O)(=O)NCC3CCC(C(=O)Nc4cc(C)ccn4)CC3)cc2CC1C (stereo not drawn) | 10 | 13 | 16 | -1 | 13 | -3
CC(C)c1nnc(NC(=O)c2c(O)c3cccc4c3n(c2=O)CCC4)s1 | 90* | 8 | -9 | 24 | 2 | 1
O=C(Nc1nccs1)c1sc2cc(Cl)ccc2c1Cl | 66* | 1 | 26 | x | 1 | 16
CC(NC(=S)NC1CCCCC1)c1ccc(C(C)(C)C)cc1 (stereo not drawn) | 56* | 33 | 35 | -31 | 16 | -1
Cc1cccc(NC(=O)c2sc(Cl)nc2-c2ccccc2)c1 | 67* | 31 | 25 | -14 | 7 | 2
O=C(CN1CCCCC1)Nc1nnc(-c2ccccc2)s1 | 4 | 4 | 12 | x | -13 | -1
SMILES | SKKanGAS inh | tim23-1 inh | tim10-1 inh | PfHsp90 set2 | TIM10 inh | EBI2 block
COc1cccc(CNC(=O)C2CCN(S(=O)(=O)c3ccc4c(c3)CC(C)N4C(=O)C3CC3)CC2)c1 (stereo not drawn) | 1 | 16 | 11 | -9 | 8 | 7
Cc1cccc(CC2CC(=O)N(c3nc4ccccc4s3)C2=O)c1 (stereo not drawn) | -2 | 31 | 34 | -9 | 32 | 9
CCOC(=O)N1CCN(C(=O)c2ccc(CS(=O)c3ccccc3)o2)CC1 (stereo not drawn) | -7 | 8 | -3 | -58 | 7 | 10
COCCn1c(N)c(C(=O)NCC2CCCO2)c2nc3ccccc3nc21 (stereo not drawn) | 17 | -3 | 24 | 2 | 8 | 13
CCOC(=O)c1c(CN(C)C)n(-c2ccc(C)cc2)c2cc(Br)c(O)cc12 | 100* | 15 | 22 | -12 | 31 | -2
CCOC(=O)N1CCN(S(=O)(=O)c2ccc(C(=O)Nc3nnc(C)o3)cc2)CC1 | -4 | -1 | 15 | 12 | -10 | -1
Cn1c(-c2c(N)n(C3CCCC3)c3nc4ccccc4nc23)nc2ccccc21 | 102* | 44 | -1 | x | 22 | 23
Cc1ccc(S(=O)(=O)Nc2cccc(C(=O)N3CCC(C(N)=O)CC3)c2)cc1 | x | -7 | -10 | 12 | 0 | -8
COc1ccc(-n2ncc3c2CC(C)(C)CC3NC(=O)c2ocnc2C)cc1 (stereo not drawn) | -3 | 5 | 11 | -5 | -5 | 1
COc1ccc(OCc2nnc(SCC(=O)NC3CCCCC3)o2)cc1 | -6 | 20 | 0 | -43 | -1 | 11
Oc1ccc(Cl)cc1Sc1cc(Cl)ccc1O | x | x | x | 102* | x | -4
O=C1NC(=O)/C(=C\c2ccc(OCc3ccccc3)cc2)S1 | 55* | 9 | 10 | 8 | 7 | 9
Cc1ccc(CNC(=O)CN2C(=O)COc3ccc(S(=O)(=O)N4CCCCC4)cc32)o1 | 14 | -10 | 4 | 1 | -8 | 3
O=C(Nc1ccc(Cl)c(Cl)c1)C1CC(=O)N(c2ccc(Br)cc2)C1 (stereo not drawn) | 54* | 46 | 26 | -36 | 29 | 11
CCn1cc(C(=O)NCCCN(CC(C)C)CC(C)C)c(=O)c2cc(S(=O)(=O)N3CCOCC3)ccc21 | -14 | -10 | -14 | -4 | 1 | -7
CC(C)CN1C(=O)/C(=C/c2ccco2)NC1=S | -6 | 18 | 22 | -31 | 22 | -4
CC1(C(=O)NC(=S)N(CCC#N)c2ccccc2)CC1(Cl)Cl (stereo not drawn) | 2 | -1 | 13 | x | 3 | -15
Cc1ccc(S(=O)(=O)NNC(=O)C2Cc3c(ccc4ccccc34)O2)cc1 (stereo not drawn) | 6 | 22 | 28 | 6 | 20 | 7
COc1cc(OC)cc(OC(=O)C2CCN(C(=O)c3ccc(Cl)cc3)CC2)c1 | x | 32 | 24 | 17 | 18 | 18
CC(C)c1ccc(-n2cccc2/C=C2/C(=N)N3C=CSC3=NC2=O)cc1 | 94* | -7 | 32 | -9 | 12 | -20
CC1(c2nnc(-c3ccc(F)cc3)o2)CC(c2ccc(Cl)cc2)=NO1 (stereo not drawn) | -4 | 24 | 17 | 14 | 1 | 5
Cc1ccccc1/C=C1\SC(=S)N(/N=C/c2cc([N+](=O)[O-])ccc2O)C1=O | -15 | 32 | 31 | -23 | 38 | -8
